Screening data as filed in PubChem BioAssay.
CHO-K1 Ca antag: counter-screen for M1 antagonists: effect in parental CHO-K1 cells. ATP-induced calcium, Fluo-8 fluorescence. inhibition, % at 3 µM. hit rate 0.6% among 360,000;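 active = inhibition above a per-plate cutoff, the plate's mean sample inhibition plus 3 SD, cut at about 24% in these data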
CHRM1 antagonist: antagonists of human M1 muscarinic receptor; inhibition, % at 3 µM; CHO-K1 hM1, Fluo-8 calcium fluorescence, ACh EC80 antagonist; P11229; AID 588852; hit rate 1.3% among 360,000;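 active = percent inhibition above its own plate's cutoff, namely the mean of that plate's compound wells plus 3 SD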;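 also: peak over basal fluorescence ratio during 140 s after agonist addition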
Target sequence (P11229 whole entry, looked up): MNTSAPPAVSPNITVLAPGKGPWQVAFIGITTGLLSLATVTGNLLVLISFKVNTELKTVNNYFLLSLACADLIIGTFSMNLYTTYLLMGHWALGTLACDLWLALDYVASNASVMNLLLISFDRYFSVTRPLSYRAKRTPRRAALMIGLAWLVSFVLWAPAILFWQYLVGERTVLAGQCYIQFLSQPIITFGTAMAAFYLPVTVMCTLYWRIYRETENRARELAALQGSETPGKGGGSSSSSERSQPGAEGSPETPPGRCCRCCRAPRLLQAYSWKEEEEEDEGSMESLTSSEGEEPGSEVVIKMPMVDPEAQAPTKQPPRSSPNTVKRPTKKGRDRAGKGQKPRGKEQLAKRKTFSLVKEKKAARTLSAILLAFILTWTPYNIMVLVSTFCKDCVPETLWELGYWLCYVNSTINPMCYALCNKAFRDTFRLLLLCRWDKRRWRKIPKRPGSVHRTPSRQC
CHO-K1 Ca ag: nonselective activator or artifact in parental CHO-K1 cells; Fluo-8 calcium fluorescence; scaled to maximal ATP response, vehicle zero; activation, % at 3 µM; AID 602248; hit rate 0.48% among 360,000; in the data active = activation above about 15%;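 also: untransfected CHO-K1 host cells lacking M1 receptor as counterscreen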
M1 PAM: human CHRM1 positive allosteric modulation; CHO-K1 hM1, Fluo-8 calcium fluorescence, ACh EC20; 0% = ACh EC20, 100% = maximal ACh; activation, % at 3 µM; hit rate 0.088% among 360,000; AID 588819; in the data active = activation above about 19%, passing the limit was not always enough
M1 ag: activates human CHRM1 receptor. P11229. CHO-K1 hM1, Fluo-8 calcium fluorescence, agonist mode; 0% DMSO, 100% acetylcholine EC100. activation, % at 3 µM. hit rate 0.33% among 360,000;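 active = activation above the run's mean compound activation plus 3 SD, cut at about 16% in these data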;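 also: peak over basal fluorescence ratio within a 140 s kinetic read after compound addition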
CHO-K1 Ca PAM: M1 PAM counterscreen hit in parental CHO-K1 cells. hit rate 0.02% among 360,000. ATP EC20, Fluo-8 calcium fluorescence; 0% at ATP EC20, 100% at ATP max. activation, % at 3 µM. AID 602247;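 active = activation above the run cutoff, the mean activation of all test compounds plus 3 SD, cut at about 40% in these data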;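 also: peak over basal fluorescence ratio in a 140 s read after ATP addition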
Numbers stand for hits. Only some compounds are listed: those with a hit (about 2.3% of all), similar ones and a draw of the others.

What do the screens show for `O=C(NCCc1ccccc1)C1CCN(S(=O)(=O)c2ccc(-n3cnnn3)cc2)CC1`?
CHO-K1 Ca antag: inactive; CHRM1 antagonist: inactive; CHO-K1 Ca ag: inactive; M1 PAM: inactive; M1 ag: inactive; CHO-K1 Ca PAM: inactive

How did Clc1ccc(C2=C3CCCCn4c(-c5ccccc5)c[n+](c43)C2)cc1 do in these assays?
CHO-K1 Ca antag: inactive; CHRM1 antagonist: inactive; CHO-K1 Ca ag: inactive; M1 PAM: inactive; M1 ag: inactive; CHO-K1 Ca PAM: inactive

What do the screens show for `COc1ccc(C(C)=O)cc1COC(=O)CNC(=O)c1ccc(F)cc1`?
CHO-K1 Ca antag: inactive; CHRM1 antagonist: inactive; CHO-K1 Ca ag: inactive; M1 PAM: inactive; M1 ag: inactive; CHO-K1 Ca PAM: inactive

How did Cc1nc2c(-c3ccccc3)c(C)nn2c(C)c1CCC(=O)NCc1ccco1 do in these assays?
CHO-K1 Ca antag: inactive; CHRM1 antagonist: inactive; CHO-K1 Ca ag: inactive; M1 PAM: inactive; M1 ag: inactive; CHO-K1 Ca PAM: inactive

How did Cn1c(N)c(C(=O)COC(=O)c2cccc(S(=O)(=O)N3CCCCC3)c2)c(=O)n(C)c1=O do in these assays?
CHO-K1 Ca antag: 29; CHRM1 antagonist: inactive; CHO-K1 Ca ag: inactive; M1 PAM: inactive; M1 ag: inactive; CHO-K1 Ca PAM: inactive

How did FC(F)Oc1ccc(NC(=S)NC2CCCCCCC2)cc1 do in these assays?
CHO-K1 Ca antag: inactive; CHRM1 antagonist: 34; CHO-K1 Ca ag: inactive; M1 PAM: inactive; M1 ag: inactive; CHO-K1 Ca PAM: inactive

What do the screens show for `COc1ccc(Nc2c3ccccc3nc3ccccc23)cc1`?
CHO-K1 Ca antag: inactive; CHRM1 antagonist: inactive; CHO-K1 Ca ag: 16; M1 PAM: inactive; M1 ag: inactive; CHO-K1 Ca PAM: inactive

How did O=C(CSc1nc(=O)n(CCCN2CCOCC2)c2c1CCCC2)Nc1cccc(F)c1 do in these assays?
CHO-K1 Ca antag: inactive; CHRM1 antagonist: 30; CHO-K1 Ca ag: inactive; M1 PAM: inactive; M1 ag: inactive; CHO-K1 Ca PAM: inactive

Results for CCn1c(=O)n(CC)c2cc(N3CCCC3)c(NC(=O)c3c(F)cccc3F)cc21 ?
CHO-K1 Ca antag: inactive; CHRM1 antagonist: inactive; CHO-K1 Ca ag: inactive; M1 PAM: inactive; M1 ag: inactive; CHO-K1 Ca PAM: inactive

Results for Cc1ccc(CN2CCC[C@]3(N[C@H](c4ccccc4)[C@@H]4C(=O)N(Cc5ccccc5)C(=O)[C@@H]43)C2=O)cc1 ?
CHO-K1 Ca antag: 29; CHRM1 antagonist: inactive; CHO-K1 Ca ag: inactive; M1 PAM: inactive; M1 ag: inactive; CHO-K1 Ca PAM: inactive

Results for O=C(Nc1ccccc1-c1ccccc1)NC1CCN(CC(=O)N2CCOCC2)CC1 ?
CHO-K1 Ca antag: inactive; CHRM1 antagonist: 35.2; CHO-K1 Ca ag: inactive; M1 PAM: inactive; M1 ag: inactive; CHO-K1 Ca PAM: inactive

How did CCN1CCC(CN2CCNC2=S)CC1 do in these assays?
CHO-K1 Ca antag: inactive; CHRM1 antagonist: inactive; CHO-K1 Ca ag: inactive; M1 PAM: inactive; M1 ag: inactive; CHO-K1 Ca PAM: inactive

How did Cc1ccc(S(=O)(=O)NN=C2C(=O)C3CCC2C3Cl)cc1 (stereo not drawn) do in these assays?
CHO-K1 Ca antag: inactive; CHRM1 antagonist: inactive; CHO-K1 Ca ag: inactive; M1 PAM: inactive; M1 ag: inactive; CHO-K1 Ca PAM: inactive

How did CCCC(=O)Nc1c(-c2ccccc2)[nH][nH]c1=O do in these assays?
CHO-K1 Ca antag: inactive; CHRM1 antagonist: inactive; CHO-K1 Ca ag: inactive; M1 PAM: inactive; M1 ag: inactive; CHO-K1 Ca PAM: inactive

How did COc1ccc(C(=O)Nc2ccc(Oc3ncnc4sc(-c5ccccc5)cc34)cc2)cc1OC do in these assays?
CHO-K1 Ca antag: inactive; CHRM1 antagonist: inactive; CHO-K1 Ca ag: 16; M1 PAM: inactive; M1 ag: inactive; CHO-K1 Ca PAM: inactive

Results for O=C(CSc1nn(-c2ccc(Cl)cc2)c(=S)s1)NCC1CCCO1 (stereo not drawn) ?
CHO-K1 Ca antag: inactive; CHRM1 antagonist: inactive; CHO-K1 Ca ag: inactive; M1 PAM: inactive; M1 ag: inactive; CHO-K1 Ca PAM: inactive

What do the screens show for `Cc1cc(Nc2cccc(Cl)c2)nc(-c2ccccc2O)n1`?
CHO-K1 Ca antag: 43; CHRM1 antagonist: inactive; CHO-K1 Ca ag: inactive; M1 PAM: inactive; M1 ag: inactive; CHO-K1 Ca PAM: inactive

Results for O=C(c1cccc(C(F)(F)F)c1)C1CCCN(Cc2ccc(OCCO)cc2)C1 (stereo not drawn) ?
CHO-K1 Ca antag: inactive; CHRM1 antagonist: 66; CHO-K1 Ca ag: 23; M1 PAM: inactive; M1 ag: inactive; CHO-K1 Ca PAM: inactive

How did O=C(c1ccncc1)N1N=C(C2CCCCC2)CC1(O)C(F)(F)F (stereo not drawn) do in these assays?
CHO-K1 Ca antag: inactive; CHRM1 antagonist: 37; CHO-K1 Ca ag: inactive; M1 PAM: inactive; M1 ag: inactive; CHO-K1 Ca PAM: inactive
